CYP2C9 activ: activators of human CYP2C9; P11712; recombinant CYP2C9, luciferin-H conversion, luminescence; stronger effect = higher value; factor 1 = untreated enzyme, 0 = blocked; activation factor at 5 µM; 96,000 tested, 1.4% active;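 active = activation factor of 2 or more for CYP2C9 at a 5 µM dose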;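 note: 0 = sulfaphenazole-blocked wells and 1 = vehicle-only wells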
Target sequence (P11712 whole entry, looked up): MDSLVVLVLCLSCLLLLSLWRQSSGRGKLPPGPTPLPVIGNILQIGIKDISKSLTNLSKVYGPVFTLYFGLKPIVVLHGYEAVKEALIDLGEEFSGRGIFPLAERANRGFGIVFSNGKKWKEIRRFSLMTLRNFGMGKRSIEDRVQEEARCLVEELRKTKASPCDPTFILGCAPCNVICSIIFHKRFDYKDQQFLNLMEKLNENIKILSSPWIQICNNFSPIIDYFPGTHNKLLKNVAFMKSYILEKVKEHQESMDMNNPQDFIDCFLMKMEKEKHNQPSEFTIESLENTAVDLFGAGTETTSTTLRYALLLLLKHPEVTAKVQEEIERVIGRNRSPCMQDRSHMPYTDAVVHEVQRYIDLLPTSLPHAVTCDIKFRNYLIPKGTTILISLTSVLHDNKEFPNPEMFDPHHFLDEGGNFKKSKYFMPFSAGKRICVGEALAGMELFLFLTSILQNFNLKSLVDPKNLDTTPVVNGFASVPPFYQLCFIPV
CYP2C19 activ: cytochrome P450 2C19 (human) activation; 96,000 tested, under 10 active; P33261; AID 1025; recombinant CYP2C19, luciferin-H EGE luminescence; stronger effect = higher value; 0 = fully inhibited enzyme, 1 = untreated enzyme; activation factor at 5 µM;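 active = activation factor of at least 2 at 5 µM in the primary screen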;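 note: 0 = wells with 2.5 mM tranylcypromine and 1 = vehicle-only wells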
CYP2C19 inh: blocks human cytochrome P450 2C19. 96,000 tested, 21% active. inhibition, % at 5 µM. CYP2C19 Supersomes, luciferin-H EGE luminescence, 30 min;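 active = CYP2C19 inhibition above a set limit at 5 µM in the primary screen, cut at about 50% in these data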;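 note: plate controls were negative control wells for no effect and 2.5 mM tranylcypromine positive control for full effect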
F-actin modifier: cytoskeleton assembly modification; inhibition, % at 2 µM; 91,000 tested, 0.18% active; AID 836; HUVEC TNFa F-actin phalloidin imaging, high content;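 active = inhibition above the batch mean plus 3 SD and confirmed as a hit by visual image inspection, cut at about 30% in these data, passing the limit was not always enough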
E-sel TNF inh: blocks E-selectin expression induced by TNF alpha | HUVEC TNFa-induced E-selectin immunofluorescence, high content | inhibition, % at 2 µM | 120,000 tested, 0.71% active | AID 1246;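 active = inhibition above the batch mean plus 3 SD, and confirmed as a hit on visual image review, cut at about 43% in these data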;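 note: 0% = TNF-stimulated DMSO wells and 100% = unstimulated control wells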
CYP2C9 inhib: blocks human cytochrome P450 2C9. CYP2C9 Supersomes, luciferin-H conversion, luminescence. inhibition, % at 5 µM. 96,000 tested, 20% active. AID 777;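 active = blocking of liver enzyme CYP2C9 beyond about 50% at 5 µM, limit read from the data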
The depositor's hits bear a star; . = not tested or not shown. Compounds with a hit are over-represented: about 22% of the library has one in this group of screens.

SMILES	CYP2C9 activ	CYP2C19 activ	CYP2C19 inh	F-actin modifier	E-sel TNF inh	CYP2C9 inhib
COc1ccc(C(=O)NCC(=O)OCc2cccc(Br)c2)cc1	0.8	0.5	54.7*	6.2	-28.6	18.6
CCOC(=O)c1cccc(NC(=O)c2cc3sccc3n2C)c1	0.1	0	96.1*	16.8	.	91.6*
O=S(Cc1ccc(Br)cc1)Cc1nnc(SCc2ccc(Cl)cc2)n1-c1ccccc1 (stereo not drawn)	0.5	0.6	37.2	-9.6	-19.3	52.2*
COc1ccc(Cl)cc1-n1c(C)ccc1C	.	.	.	.	15.4	.
Cc1ccc(OCCNS(=O)(=O)c2cccs2)cc1	0.2	0	100.1*	-4.0	-24.9	84.7*
CC(=O)N1CCN(c2nnnn2-c2ccccc2)CC1	1.1	0.8	21.3	4.7	5.8	-6.1
O=C(CC1C(=O)N(Cc2ccccc2)C(=S)N1CCN1CCOCC1)Nc1ccc(F)cc1 (stereo not drawn)	.	.	.	.	-17.6	.
CN1CCN(Cc2c(O)ccc3c(-c4ccccc4)cc(=O)oc23)CC1	0.8	0.5	53.5*	40.3	15.7	19.3
Cc1cc(C)c(S(=O)(=O)N(CC(=O)N2CCCC2)C2CCCCC2)c(C)c1	0.4	0.7	27.6	6.4	-15.3	58.5*
CCOc1cc(CNc2ccccc2)cc(Br)c1OCc1ccc(F)cc1	0.5	0.7	32.7	-1.2	-49.0	51.0*
COc1cc(S(=O)(=O)NCc2ccccc2)ccc1F	2.2*	0	98.2*	7.4	-49.3	-118.8
COc1ccc(C/C(=N\O)c2ccc(OC)cc2)cc1	0.4	0.4	57.4*	9.6	2.5	57.8*
N#CCCN1CCN(C(=S)c2ccc(-c3ccc(Cl)cc3)o2)CC1	0.8	0.4	62.1*	26.2	-20.3	23.7
CCCC1=C(C(=O)OCC)C(c2cc(Cl)cc(OC)c2OCC(=O)OCC)NC(=O)N1 (stereo not drawn)	0.1	0.6	41.6	7.6	4.3	87.5*
CCOC(=O)c1c(C)[nH]c(C)c1C(=O)COC(=O)C1CCCN1S(=O)(=O)c1ccccc1F (stereo not drawn)	0.1	0	100.4*	5.4	21.3	95.0*
Cn1c(C(=O)OCC(=O)NCc2ccco2)cc2sccc21	0.7	0.6	39.5	-0.8	-13.0	26.1
CCOC(=O)Cc1cc(=O)c2c(=O)n(-c3ccccc3)[nH]c2[nH]1	1	0.9	5.1	2.9	3.5	4.8
COC(=O)C(C)Sc1nnc(Cc2cc(=O)[nH]c(=O)[nH]2)n1-c1ccc(Cl)cc1 (stereo not drawn)	1	1	3.6	5.0	.	3.7
Cc1onc(-c2c(F)cccc2Cl)c1C(=O)NCc1ccccn1	0.7	0.4	55.7*	12.7	-14.2	32.0
COCC(C)n1c(C)cc(C(=O)COC(=O)c2c(C)nn(-c3ccccc3)c2C)c1C (stereo not drawn)	0.6	0.4	61.8*	18.1	-68.7	40.6
COC(=O)c1sccc1NC(=O)CSc1nnnn1-c1ccccc1F	2.1*	1	3.5	-3.0	-42.3	-113.5
C/C(=N\Nc1nc2c(s1)CCCC2)c1ccccc1	0.2	0.3	71.8*	-18.3	26.1	81.7*
COC(=O)C1=CN(C2CC2)C=C(C(=O)OC)C1c1ccc(C(=O)OC)cc1	1	0.8	16.2	.	7.1	0.7
O=C(CSc1nnc(-c2cccs2)n1CC1CCCO1)N1CCCC1 (stereo not drawn)	.	.	.	.	13.4	.
COc1ccc(Cl)cc1Nc1nc(-c2sc(NC(=O)c3ccco3)nc2C)cs1	0.4	0.6	43.1	-16.9	-7.4	62.5*
SMILES	CYP2C9 activ	CYP2C19 activ	CYP2C19 inh	F-actin modifier	E-sel TNF inh	CYP2C9 inhib
COc1ccc(CCNS(=O)(=O)c2cccc3nsnc23)cc1OC	.	.	.	.	-25.2	.
COC(=O)c1cc(Br)c(=O)n(-c2cc(C)on2)c1	0.5	0.4	58.9*	-20.6	17.0	50.4*
CCN(CCCNC(=O)C1CCCN(S(=O)(=O)CC)C1)c1cccc(C)c1 (stereo not drawn)	1.2	1	2.2	24.1	.	-23.4
CC1(C)CC(=O)C=C(Nc2ccccc2F)C1	0.8	0.5	49.2	-11.1	-8.1	17.0
NS(=O)(=O)c1ccc(NCc2ccccc2OCc2ccc(F)cc2)cc1	0.2	0.7	30.8	-9.1	-14.1	77.6*
CCCc1cc(-c2nc(N)ncc2-c2csc(C)n2)c(O)cc1OC	.	.	.	.	-20.3	.
Clc1ccc(N2CCN(c3nc4nonc4nc3N3CCSCC3)CC2)nc1	.	.	.	.	27.4	.
O=C(O)C1C2C=CC(C2)C1C(=O)Nc1ccc(C(=O)N2CCCCC2)cc1 (stereo not drawn)	0.9	0.9	14.9	2.1	-2.7	5.2
COc1cc(N2CCCC2)c(OC)cc1/C=c1/sc2nc3ccccc3n2c1=O	0.8	0.9	5.5	30.7*	.	16.5
COc1ccc2oc(=O)c(-c3nnc(NCc4ccco4)s3)cc2c1	0.7	0.9	10.4	-12.9	-2.5	29.6
COc1ccc(Cc2nnc(SCc3nc4ccccc4c(=O)[nH]3)o2)cc1	0.8	0.7	25.5	-9.1	-4.5	17.9
CC1=C/C(=N\OS(=O)(=O)c2ccccc2)C(C(C)C)=CC1=O	.	.	.	.	-1.3	.
COCCn1c(C)cc(C(=O)COC(=O)c2c(C)nn(Cc3ccccc3)c2C)c1C	0.9	0.4	61.0*	10.6	.	13.8
O=C(NC1CCS(=O)(=O)C1)c1cccc(S(=O)(=O)N2CCCCC2)c1 (stereo not drawn)	1	1	-1.6	6.6	4.9	-1.0
O=C(CC1CC2CCC1C2)Nc1nc(-c2ccccn2)cs1 (stereo not drawn)	.	.	.	.	-57.8	.
C=CCn1c(SCC(=O)Nc2nc(C)cs2)nnc1C(NC(=O)c1ccccc1)C(C)C (stereo not drawn)	.	.	.	-7.3	-22.6	.
S=c1[nH]nc(Cc2ccccc2)n1-c1ccc(Cl)cc1	.	.	.	.	5.8	.
O=C(COC(=O)CCNS(=O)(=O)c1cccc(C(F)(F)F)c1)NC(=O)NC1CCCCC1	0.2	0.3	69.3*	0.2	.	78.9*
CCN(Cc1ccccc1)C(=O)Cn1c(=O)n(-c2ccc(OC)cc2OC)c(=O)c2c(C)c(C)sc21	.	.	.	.	14.6	.
CCOC(=O)C1CCN(c2c(NC3CCCCCCC3)c(=O)c2=O)CC1	0.9	0.9	8.3	7.3	.	13.4
N/C(=N\OS(=O)(=O)c1ccc(Cl)cc1)c1ccncc1	0.2	0.3	68.2*	-3.6	6.0	80.8*
Cc1c(NC(=O)CCCN2C(=O)c3cccc4cccc(c34)C2=O)c(=O)n(-c2ccccc2)n1C	.	.	.	.	-8.6	.
CCOc1ccccc1C(=O)N(CCC(=O)OC)c1ccccn1	0.9	0.5	53.2*	4.9	8.1	11.0
CCCCn1nc(NC(=O)c2cccs2)c2cc3cc(OC)ccc3nc21	0.4	0.8	16.8	25.7	.	64.2*
